SMN2 splice enh = increases expression of the SMN2 splice variant. HEK293 SMN2-luciferase splicing reporter, luminescence, 30-36 h. 210,000 compounds, 2.8% hits. Potency, µM (doses to about 46.1 µM), inactives show top-dose activity change, positive = activation, most hits filed as activators. AID 1458; further: % of control where 0% means no effect; nearly all actives have a fitted effect of over 55% in size
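HEK293 cells carry an SMN2 […]–luciferase reporter in which exon 7 inclusion puts luciferase in frame. Cells were plated 10-12 h before compound addition, then incubated 30-36 h at 37C. ONE-Glo luminescence was read; sodium butyrate at 4.5 mM final served as control.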
ELG1 DNA repair = blocks ELG1-dependent DNA repair in HEK293T cells; 330,000 compounds, 2.3% hits; Potency, µM (highest dose often 46.1 µM), for inactives: at the highest dose activity change, negative = inhibition, actives largely listed as inhibitors; AID 504467; HEK293T ELG1-luciferase reporter, luminescence, 16 h; DNA damage induced by 5-fluorouridine; further: on the % scale 0 is the no-effect control and ±100 the full control effect; nearly all actives have a fitted effect of over 55% in size
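Quantitative HTS, concentration-response format. 2,000 cells/well co-treated with 5-fluorouridine and compound, 16 hr in 5% CO2 at 37 °C; ONE-Glo luminescence read after 30 min.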
ELG1 genotoxic = inducers of genotoxicity in HEK293T ELG1-luciferase cells. HEK293T ELG1-luciferase reporter, luminescence, 16 h. Potency, µM (highest dose often 46 µM), without a hit: at the highest dose activity change, positive = activation, hits mostly activators. 330,000 compounds, 1.3% hits. AID 504466; further: % of control where 0% means no effect; nearly all actives have a fitted effect of over 60% in size
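16 hr compound incubation (37 °C, 5% CO2) of HEK293T cells carrying luciferase-tagged ELG1; luciferase then measured by ONE-Glo luminescence after 30 min at RT.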
NPC1 prom act = NPC1 promoter activation; Huh7 NPC1 promoter luciferase reporter, 24 h; Potency, µM (highest dose often 9.22 µM), without a hit: at the highest dose activation, most hits filed as activators; 320,000 compounds, 2.4% hits; further: % of control where 0% means no effect; nearly all actives have a fitted effect of over 60% in size
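Stable NPC1-promoter luciferase Huh7 line; cpd (DMSO) 24 h, 37 °C, 5% CO2; Amplite luciferase reagent 10 min RT; luminescence readout. qHTS format.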
FLuc modulator = counter-screen for miR-21 project: firefly luciferase inhibitors or activators | P08659 | purified FLuc, Km substrates, luminescence inhibition | Potency, µM (series often up to 57.5 µM), for the others: top-dose activity change, negative = inhibition, most hits filed as inhibitors | 360,000 compounds, 6.9% hits | AID 588342;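 further: plate controls were vehicle for no effect and reference inhibitor for full effect; nearly all actives have a fitted effect of over 55% in size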
Target sequence (P08659 whole entry, looked up): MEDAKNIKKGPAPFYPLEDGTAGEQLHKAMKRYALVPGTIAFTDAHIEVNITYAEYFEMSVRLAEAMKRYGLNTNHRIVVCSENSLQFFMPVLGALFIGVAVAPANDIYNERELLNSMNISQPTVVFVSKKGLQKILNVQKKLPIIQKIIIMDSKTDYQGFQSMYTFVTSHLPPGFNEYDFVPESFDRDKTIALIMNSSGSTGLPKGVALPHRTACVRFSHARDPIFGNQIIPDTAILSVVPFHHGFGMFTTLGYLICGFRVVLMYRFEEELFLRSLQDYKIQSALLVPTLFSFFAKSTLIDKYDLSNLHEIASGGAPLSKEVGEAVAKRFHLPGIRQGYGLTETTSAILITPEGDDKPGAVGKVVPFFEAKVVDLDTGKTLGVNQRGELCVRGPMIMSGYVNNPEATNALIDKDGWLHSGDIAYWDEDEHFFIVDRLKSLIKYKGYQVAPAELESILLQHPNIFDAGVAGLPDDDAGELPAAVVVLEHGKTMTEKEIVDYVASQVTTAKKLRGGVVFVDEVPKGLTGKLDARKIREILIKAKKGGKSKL
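Purified P. pyralis luciferase, 10 nM final, with Km-level 10 uM D-luciferin and 10 uM ATP in 50 mM Tris acetate pH 7.5, 10 mM Mg acetate, 0.01% Tween-20, 0.05% BSA; 6-point qHTS titration about 60 µM downward; luminescence read.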
Rab9 promoter act = activators of Rab9 promoter | Huh7 Rab9 promoter-luciferase reporter, luminescence, 24 h | 320,000 compounds, 2.8% hits | AID 485297 | Potency, µM (highest dose often 9.22 µM), without a hit: at the top dose activation, negative = inhibition, actives largely listed as activators; further: % of control where 0% means no effect; nearly all actives have a fitted effect of over 60% in size
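Quantitative HTS format; Huh7 Rab9-luciferase reporter cells (1500/well) receive compound 2 h post-plating, incubate 24 h at 37 °C, then get luciferase reagent for 10 min before luminescence reading.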
* = called active by the depositor; ? = inconclusive; nt = no result given; [ ] = another dose, or the depositor's remark. Most compounds without a hit are left out; they make up all but 9.3% or so of the library. The call rests on the fitted dose curve; in most records, active means well fitted curve in the direction sought with a large enough effect; inconclusive means small, poorly fitted or top-dose-only effect, or another doubt; inactive means no such curve, though single readings can be large; an effect the other way counts as inactive or inconclusive. Potency means the concentration at half of the fitted maximal effect.

SMILES | SMN2 splice enh | ELG1 DNA repair | ELG1 genotoxic | NPC1 prom act | FLuc modulator | Rab9 promoter act
O=C(NC1=NCCS1)c1cccc(OC(F)F)c1 | 11µM* | ? | 5.8µM* | 2.2µM* | 12µM* | 1.3µM*
CCc1ccc(NC(=O)/C(C#N)=C/c2cn(CC(=O)O)c3ccccc23)cc1 | 4% | 13% | 0% | 0% | ? | 2%
Cc1ccc(NC(=O)CN(C)C(=O)C(C)OC(=O)CNC(=O)c2ccc(Cl)c([N+](=O)[O-])c2)cc1 (centres undefined) | nt | 4% | 1% | 10% | 2% | 1%
NC(=S)N/N=C/c1ccc(C23CC4CC(CC(C4)C2)C3)cc1 | nt | 5% | ? | -1% | 21µM* | -7%
O=c1[nH]c(/C=C2\C=Nc3ccccc32)c(O)n1Cc1ccccc1F | -18% | ? | -6% | -11% | -18% | -24%
CSc1nc2nc3c(cc2c(=O)n1-c1cccc(C)c1)COC(C)(C)C3 | nt | 21µM* | -9% | -1% | -5% | -4%
COC(=O)c1ccc2c(c1)SC1=C(CCCC1=O)N2 | -18% | ? | 21µM* | 20% | 19µM* | -2%[1.84 µM]
Cc1cc[n+](-c2[nH]c(=O)sc2/C=N/N=C(\[O-])c2ccccc2)cc1 | nt | 10% | 0% | 1% | -2% | 4%
Cc1c(C(=O)OC2CCCCC2)[nH]c2c1C(=O)CC(C)(C)C2 | -26% | nt | nt | nt | 0% | nt
COc1ccc(NC(=O)CSc2nc3ccc(Nc4nc(N5CCOCC5)nc(N5CCOCC5)n4)cc3s2)cc1 | nt | 2.3µM* | -1% | -6% | 2% | -6%
Cc1nn(-c2ccc(N3CCCCC3)nn2)c(C)c1CCC(=O)Nc1ccc(F)cc1F | nt | nt | nt | nt | 15µM* | nt
Cc1nc(N2CCN(c3ccccn3)CC2)c2c(C)c(C(=O)Nc3c(C)cc(Br)cc3C)sc2n1 | nt | ? | -6% | -6% | 0% | 1%
Clc1ccc(Cn2nnc(-c3ccc(N4CCOCC4)cc3)n2)cc1 | nt | 1% | 7% | 8% | ? | 0%
Cc1cc(C(=O)COC(=O)c2ccc(N)c([N+](=O)[O-])c2)c(C)n1Cc1ccc2c(c1)OCO2 | nt | 13% | 7% | 26% | ? | 3%
Nc1c(-c2ccc(Cl)cc2)nnn1-c1ccccc1 | nt | ? | ? | 3.2µM* | ? | 2.2µM*
Cc1cccc(NC(=S)NC(=O)c2cccs2)n1 | 10% | ? | 10% | ? | ? | ?
O=C(CSc1nc2ccccc2[nH]1)NCc1ccccc1 | nt | ? | 9% | 26% | -5% | 28%
CC1CCc2c(sc(NC(=O)CSc3ncn[nH]3)c2C#N)C1 (centres undefined) | nt | -23% | -8% | -43% | 11µM* | -33%
S=C(Nc1ccccc1Cl)N1CCN(Cc2ccccc2)CC1 | -44% | -2% | 2% | -4% | -1% | 0%
COc1ccc(OC)c(C(=O)CC2(O)C(=O)N(Cc3ccccc3C)c3ccccc32)c1 (centres undefined) | -14% | nt | nt | nt | -2% | nt
CC(C(=O)NCc1cccc(Br)c1)n1ncn2cccc2c1=O (centres undefined) | nt | nt | nt | nt | 13µM* | nt
C[C@]12CC[C@H](OC(=O)CCC(=O)O)CC1=CCC1C2CC[C@@]2(C)C1CC[C@@H]2N (some centres undefined) | nt | ? | 2% | nt | nt | nt
CNc1nnc(-c2cccc(N(C)C)c2)s1 | 14µM* | ? | 11µM* | ? | 15µM* | ?
COCCCNC(=O)Cn1nnc(-c2ccc(NC(=O)c3ccccc3F)cc2)n1 | ? | ? | 14% | 26% | 13µM* | 27%
N=c1oc2cc(O)ccc2cc1C(=O)Nc1ccc(Cl)cc1 | nt | ? | ? | 2.2µM* | 3µM* | 3.2µM*
CN(c1ccccc1)S(=O)(=O)c1ccc(Cl)c(C(=O)Nc2ccc(-c3nc4ccccc4[nH]3)cc2)c1 | -43% | ? | -10% | -5% | 1% | -12%
O=C(Nc1ccc(F)cc1)c1csc(Cc2ccccc2)n1 | 1% | ? | 6% | ? | 5.4µM* | ?

Screening data as filed in PubChem.
